TLR4-MyD88 BLA: inhibitors of human TLR4-MyD88 binding | HeLa CL3-4 TLR4/MyD88 BLA complementation, FRET ratio | AID 861 | 0.18% of 200,000 active | O00206+Q99836 | inhibition, % at 8.4 µM; in the data active means inhibition above about 25%
Beta2AR agonist: agonists of human beta-2 adrenergic receptor inducing internalization; P07550; Am2.2-beta2AR cells, FAP receptor internalization, flow cytometry; response, % (test concentration not listed); 0.43% of 340,000 active; AID 504454;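 active means response above a set limit, near 3 SD of response in nonfluorescent compounds, cut at about 42% in these data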
Target sequence (P07550 whole entry, looked up): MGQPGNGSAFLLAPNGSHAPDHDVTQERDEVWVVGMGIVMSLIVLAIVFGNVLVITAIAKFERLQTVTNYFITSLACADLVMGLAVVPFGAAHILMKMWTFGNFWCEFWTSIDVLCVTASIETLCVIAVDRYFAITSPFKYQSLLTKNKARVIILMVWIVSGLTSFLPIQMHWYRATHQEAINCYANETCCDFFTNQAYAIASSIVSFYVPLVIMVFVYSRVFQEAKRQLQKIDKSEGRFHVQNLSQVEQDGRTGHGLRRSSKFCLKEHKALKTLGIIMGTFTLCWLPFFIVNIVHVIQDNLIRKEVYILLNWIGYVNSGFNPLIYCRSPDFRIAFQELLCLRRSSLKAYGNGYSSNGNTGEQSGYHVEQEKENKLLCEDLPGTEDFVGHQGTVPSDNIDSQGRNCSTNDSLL
ABHD5 PLIN5 PPI: inhibitors of human ABHD5-perilipin-5 interaction. Q00G26+Q8WTS1. Split G. princeps luciferase complementation, luminescence, 4 h. inhibition, % at 4 µM. 0.78% of 360,000 active;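 active means inhibition above the mean inhibition across every tested compound plus 3 SD, cut at about 22% in these data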
NOD2-RIPK2 inh: inhibitors of human NOD2-RIPK2 interaction; O43353; CHO BLA complementation NOD2-RIPK2, CCF4 ratio; inhibition, % at 4.98 µM; 0.38% of 360,000 active; in the data active means inhibition above about 21%
Exocytosis inh: blocks lytic granule exocytosis; TALL-104 LAMP-1 surface exposure, flow cytometry; cells stimulated with thapsigargin and PMA; inhibition, % at 10 µM; 0.66% of 360,000 active;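 active means inhibition above about 55%, limit read from the data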
TLR9-MyD88 inh: inhibitors of human TLR9-MyD88 binding | Q9NR96+Q99836 | CHO BLA complementation TLR9-MyD88, CCF4 FRET ratio | inhibition, % at 4.98 µM | 0.21% of 340,000 active | AID 504734;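 active means inhibition above the mean over all tested compounds plus 3 SD, cut at about 21% in these data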
ABHD5-PLIN5 conf: confirmation of human ABHD5-PLIN5 interaction inhibitors | shares compounds with ABHD5 PLIN5 PPI | biochemical ABHD5-PLIN5 interaction, luminescence | inhibition, % at 4 µM | 67% of 2,200 active | AID 651612; in the data active means inhibition above about 23%
HNF4 split-luc: active in HNF4 split-luciferase counter-screen for ABHD5-PLIN5 inhibitors | shares compounds with ABHD5 PLIN5 PPI | inhibition, % at 4 µM | 77% of 2,200 active | HNF4 dimerization, luminescence, biochemical;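 active means mean inhibition across replicate wells exceeding the computed hit threshold, cut at about 13% in these data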;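 further: light from luciferase halves that rejoin when HNF4 fusion proteins dimerize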
Hits are given with their value; n = inactive; x = no result given. A selection: hits, their analogues and other compounds. The true share with any hit is near 2%.

SMILES | TLR4-MyD88 BLA | Beta2AR agonist | ABHD5 PLIN5 PPI | NOD2-RIPK2 inh | Exocytosis inh | TLR9-MyD88 inh | ABHD5-PLIN5 conf | HNF4 split-luc
CSc1ncc(/C=C2/C(=O)NC(=O)N(c3ccc(C)cc3)C2=O)cn1 | n | n | n | n | n | n | x | x
O=C1NC(=O)N(Cc2ccc(F)cc2)C(=O)/C1=C\C=C\c1ccco1 | x | 48.4 | 29.5 | n | n | n | 96.1 | 61.9
CCOC(=O)CNC(=O)N1Cc2ccccc2-n2nncc2C1 | x | x | n | n | n | n | x | x
CN(C)c1ccc(-[n+]2c(-c3ccccc3)cc(-c3ccccc3)cc2-c2ccccc2)cc1 | n | n | 26.4 | n | n | x | n | n
C=CCNC(=S)/N=C/c1c(O)[nH]c(=O)[nH]c1=O | n | n | 28.3 | n | n | n | n | n
O=P1(NCCCn2cc[n+](Cc3nc4ccccc4[nH]3)c2)C=C(c2ccccc2)OC(c2ccccc2)=C1 | x | n | 26.2 | n | n | n | n | n
CCC1C(c2cc(OC)c(OC)c(OC)c2)c2cc3c(cc2OC1N1CCCC1)OCO3 (centres undefined) | x | n | n | n | n | n | x | x
CCOc1ccc(N2C(=O)NC(=O)/C(=C\c3ccccc3[N+](=O)[O-])C2=O)cc1 | x | n | 28.0 | n | n | n | 87.0 | 84.9
c1ccc(C2(NC3=NCCO3)CCCCC2)cc1 | x | x | n | n | n | n | x | x
Cc1cccc(C)c1-n1nnnc1C(c1ccccc1OC(F)(F)F)N1CCC(n2c(=O)[nH]c3ccccc32)CC1 (centres undefined) | x | x | n | n | n | x | x | x
C=CCNC(=O)c1c(N)n(Cc2ccco2)c2nc3ccccc3nc12 | n | n | 36.0 | n | n | n | 50.3 | 65.9
O=c1[nH]c(=O)n(-c2cccc(Cl)c2)c(O)c1/C=N/c1ccccn1 | n | n | 26.4 | n | n | n | n | 27.0
Clc1ccc2c(c1)C(c1ccccc1Cl)=NCc1nnc(N3CCN(CCSc4ccccc4)CC3)n1-2 | n | n | 26.0 | n | n | n | n | n
CSc1nc(N)c(N=Nc2ccc([As](=O)(O)O)cc2)c(=O)[nH]1 | x | n | 66.4 | n | n | n | 68.4 | 51.6
O=C(C=Cc1ccccc1)Nc1ccccc1 | x | n | n | n | n | n | x | x
N=Cc1c(O)n(-c2cccc(Cl)c2)c(=O)[nH]c1=O | n | n | n | n | n | n | x | x
CNS(=O)(=O)c1ccc(N=Cc2c(O)n(-c3ccccc3)c(=O)[nH]c2=O)cc1 | n | n | 40.2 | n | n | n | n | 21.8
CCN1C(=O)NC(=O)/C(=C\c2cn(CC(=O)N3CCCC3)c3ccccc23)C1=O | x | n | 25.4 | n | n | n | 24.1 | 25.6
c1ccc2oc(-c3ccc4c(c3)CNCc3cnnn3-4)cc2c1 | x | x | n | n | n | x | x | x
CCN1C(=O)CC(=O)N(CC)C1=S | x | x | n | n | n | n | x | x
CC(N)C(=O)OC(C)(C)Cc1ccc(Cl)cc1 (centres undefined) | x | n | n | n | n | n | x | x
Cc1ccc(-c2cc(-c3ccc(C)cc3)[n+](-c3ccccc3)c(-c3ccc(C)cc3)c2)cc1 | x | 44.0 | 28.5 | n | n | n | n | n
Cc1ccc(N2C(=O)NC(=O)/C(=C\c3cnc(-c4ccccc4)nc3)C2=O)cc1 | n | n | 30.4 | n | n | n | 86.5 | 92.2
COc1ccc(N=Nc2c(O)[nH]c(=S)[nH]c2=O)cc1 | n | n | n | n | n | n | x | x
CCOc1ccc(N2C(=O)/C(=C\c3cccs3)C(=O)NC2=S)cc1 | n | x | x | x | x | x | x | x
O=C(O)CCn1cc(C=C2C(=O)NC(=S)NC2=O)c(-c2cccc(Cl)c2)n1 | n | n | n | n | n | n | x | x
S=C(NCCc1ccccc1)N1Cc2cc(N3CCCCC3)ccc2-n2nncc2C1 | x | x | n | n | n | x | x | x
CCOc1ccc(N2C(=O)NC(=O)/C(=C/c3cnc(SC)nc3)C2=O)cc1 | n | n | 28.2 | n | n | n | 71.2 | 87.1
